In PubChem BioAssay AID1159580 (chemical genetic matrix, 2015):
About 2,000 (36%) of roughly 5,500 compounds were called active. About 18% were inconclusive and are not listed. Rule as the data show it: active = normalized growth mostly below about 0.91 (no sharp cut-off); inconclusive = no clear call, values can overlap the other calls; inactive = mostly above about 0.92. Some of the results follow.

Assay: chemical genetic growth profiling, strain panel (AID 1159580);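 also: tested at 20 µM; growth read once vehicle control cultures reached saturation at 30 °C; 1 = growth at the plate median or of vehicle wells; lower values mean less growth of the strain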
Details: growth OD

Measured: normalized growth

O=C(O)c1cc2ccccc2c(Cc2c(O)c(C(=O)O)cc3ccccc23)c1O
inactive: S. cerevisiae deletion strains, locus YJR043C, strain POL32, hits give low values 1.01 | S. cerevisiae deletion strains, locus YKL009W, strain mrt4, hits give low values 0.989 | S. cerevisiae deletion strains, locus YKL068W, hits give low values 1.01 | S. cerevisiae deletion strains, locus YKL085W, strain MDH1 (second series), hits give low values 1 | S. cerevisiae deletion strains, locus YKL085W, strain MDH1, hits give low values 1 | S. cerevisiae deletion strains, locus YKL160W, strain elf1, hits give low values 1 | S. cerevisiae deletion strains, locus YKR001C, strain vps1, hits give low values 0.966 | S. cerevisiae deletion strains, locus YKR026C, strain gcn3, hits give low values 0.998 | S. cerevisiae deletion strains, locus YKR091W, strain srl3, hits give low values 1 | S. cerevisiae deletion strains, locus YLL001W, strain dnm1, hits give low values 0.996 | S. cerevisiae deletion strains, locus YLL026W, hits give low values 1 | S. cerevisiae deletion strains, locus YLL041C, strain sdh2, hits give low values 0.992 | S. cerevisiae deletion strains, locus YLR027C, strain aat2, hits give low values 0.999 | S. cerevisiae deletion strains, locus YLR039C, strain RIC1, hits give low values 0.996 | S. cerevisiae deletion strains, locus YLR058C, strain SHM2, hits give low values 1 | S. cerevisiae deletion strains, locus YLR102C, strain apc9, hits give low values 0.994 | S. cerevisiae deletion strains, locus YLR221C, strain rsa3, hits give low values 0.99 | S. cerevisiae deletion strains, locus YLR258W, strain gsy2, hits give low values 0.996 | S. cerevisiae deletion strains, locus YLR262C, strain YPT6 (second series), hits give low values 1.01 | S. cerevisiae deletion strains, locus YLR262C, strain YPT6, hits give low values 1.07 | S. cerevisiae deletion strains, locus YLR268W, strain sec22, hits give low values 0.993 | S. cerevisiae deletion strains, locus YLR320W, strain mms22, hits give low values 0.991 | S. cerevisiae deletion strains, locus YLR330W, strain CHS5, hits give low values 0.996 | S. cerevisiae deletion strains, locus YLR342W, strain FKS1 (second series), hits give low values 0.972 | S. cerevisiae deletion strains, locus YLR342W, strain FKS1, hits give low values 0.998 | S. cerevisiae deletion strains, locus YLR357W, strain rsc2, hits give low values 0.99 | S. cerevisiae deletion strains, locus YLR370C, strain arc18, hits give low values 1.01 | S. cerevisiae deletion strains, locus YLR371W, strain rom2, hits give low values 0.966 | S. cerevisiae deletion strains, locus YLR384C, strain iki3, hits give low values 0.988 | S. cerevisiae deletion strains, locus YLR418C, strain cdc73, hits give low values 0.93 | S. cerevisiae deletion strains, locus YML016C, strain PPZ1, hits give low values 0.978 | S. cerevisiae deletion strains, locus YML032C, strain rad52, hits give low values 0.994 | S. cerevisiae deletion strains, locus YML120C, strain ndi1, hits give low values 1 | S. cerevisiae deletion strains, locus YML124C, strain tub3, hits give low values 0.994 | S. cerevisiae deletion strains, locus YMR058W, strain fet3, hits give low values 1 | S. cerevisiae deletion strains, locus YMR078C, strain ctf18, hits give low values 0.984 | S. cerevisiae deletion strains, locus YMR125W, strain sto1, hits give low values 1 | S. cerevisiae deletion strains, locus YMR129W, hits give low values 0.997 | S. cerevisiae deletion strains, locus YMR205C, strain PFK2, hits give low values 1.01 | S. cerevisiae deletion strains, locus YMR223W, strain ubp8, hits give low values 1 | S. cerevisiae deletion strains, locus YMR231W, strain pep5, hits give low values 1 | S. cerevisiae deletion strains, locus YMR263W, strain SAP30, hits give low values 0.999 | S. cerevisiae deletion strains, locus YMR307W, strain GAS1, hits give low values 1.1 | S. cerevisiae deletion strains, locus YNL067W, strain RPL9B, hits give low values 1.01 | S. cerevisiae deletion strains, locus YNL071W, strain lat1, hits give low values 0.987 | S. cerevisiae deletion strains, locus YNL209W, strain ssb2, hits give low values 1 | S. cerevisiae deletion strains, locus YNL233W, strain BNI4, hits give low values 1.01 | S. cerevisiae deletion strains, locus YNL248C, strain rpa49, hits give low values 0.984 | S. cerevisiae deletion strains, locus YNL250W, strain rad50, hits give low values 1.01 | S. cerevisiae deletion strains, locus YNL271C, strain bni1, hits give low values 1.01 | S. cerevisiae deletion strains, locus YNL298W, strain CLA4, hits give low values 0.983 | S. cerevisiae deletion strains, locus YNL307C, strain MCK1, hits give low values 0.996 | S. cerevisiae deletion strains, locus YNL322C, strain KRE1 (second series), hits give low values 1.02 | S. cerevisiae deletion strains, locus YNR049C, strain mso1, hits give low values 1 | S. cerevisiae deletion strains, locus YNR052C, strain pop2, hits give low values 0.981 | S. cerevisiae deletion strains, locus YOL012C, strain htz1 0.665 | S. cerevisiae deletion strains, locus YOL147C, strain pex11, hits give low values 1 | S. cerevisiae deletion strains, locus YOR001W, strain rrp6, hits give low values 1.01 | S. cerevisiae deletion strains, locus YOR061W, strain CKA2, hits give low values 0.984 | S. cerevisiae deletion strains, locus YOR069W, strain VPS5, hits give low values 0.999 | S. cerevisiae deletion strains, locus YOR070C, strain gyp1, hits give low values 1 | S. cerevisiae deletion strains, locus YOR080W, strain dia2, hits give low values 1 | S. cerevisiae deletion strains, locus YOR083W, strain WHI5, hits give low values 1 | S. cerevisiae deletion strains, locus YOR106W, strain vam3, hits give low values 0.976 | S. cerevisiae deletion strains, locus YOR136W, strain idh2, hits give low values 1 | S. cerevisiae deletion strains, locus YOR144C, strain elg1, hits give low values 0.99 | S. cerevisiae deletion strains, locus YOR184W, strain ser1, hits give low values 0.989 | S. cerevisiae deletion strains, locus YOR231W, strain MKK1, hits give low values 0.875 | S. cerevisiae deletion strains, locus YOR265W, strain rbl2, hits give low values 0.991 | S. cerevisiae deletion strains, locus YOR270C, strain vph1, hits give low values 0.974 | S. cerevisiae deletion strains, locus YOR290C, strain snf2, hits give low values 0.989 | S. cerevisiae deletion strains, locus YOR316C, strain cot1, hits give low values 0.997 | S. cerevisiae deletion strains, locus YPL051W, strain arl3, hits give low values 1.01 | S. cerevisiae deletion strains, locus YPL055C, strain LGE1, hits give low values 1 | S. cerevisiae deletion strains, locus YPL078C, strain atp4, hits give low values 1 | S. cerevisiae deletion strains, locus YPL106C, strain sse1, hits give low values 0.964 | S. cerevisiae deletion strains, locus YPL240C, strain hsp82, hits give low values 0.976 | S. cerevisiae deletion strains, locus YPL256C, strain CLN2, hits give low values 0.905 | S. cerevisiae deletion strains, locus YPR119W, strain clb2, hits give low values 0.988 | S. cerevisiae deletion strains, locus YPR141C, strain kar3, hits give low values 1.02 | S. cerevisiae deletion strains, locus YPR163C, strain tif3, hits give low values 0.995 | S. cerevisiae deletion strains, locus YPR167C, strain met16, hits give low values 0.991 | S. cerevisiae deletion strains, strain wtn01, hits give low values 0.985 | S. cerevisiae strains, strain wild type, hits give low values 1
active: S. cerevisiae deletion strains, locus YJR066W, strain TOR1, hits give low values 0.819 | S. cerevisiae deletion strains, locus YLR113W, strain HOG1, hits give low values 0.847 | S. cerevisiae deletion strains, locus YNL183C, strain NPR1, hits give low values 0.829
